hERG WT inh – qHTS for Inhibitors of KCHN2 3.1: Wildtype qHTS; Voltage-gated inwardly rectifying potassium channel KCNH2 (Homo sapiens), Q12809; U2OS, BacMam KCNH2, thallium flux FluxOr; stronger effect = lower value; activity change, % at 1.84 µM; 340,000 tested, 0.37% active;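 active means maximum activity change below -70%; inconclusive means maximum activity change between -70% and -50%; inactive means maximum activity change above -50%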; further: on the % scale 0 is the no-effect control and ±100 the full control effect
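U2OS cells were transduced with wild-type KCNH2 virus (2.03 x 10^8 / mL) for 4 h at room temperature, then cultured overnight at 37 C. Thallium flux was read with FluxOr dye. Rate constants were normalized to DMSO controls.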
KCNH2 3.1 inh – qHTS for Inhibitors of KCHN2 3.1: Mutant qHTS. U2OS KCNH2 3.1, thallium flux FluxOr; stronger effect = lower value. 340,000 tested, 0.95% active. activity change, % (tested at about 1.8 µM). Potassium voltage-gated channel subfamily H member 2, brain isoform KCNH2 3.1 (human);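 active means maximum activity change below -70%; inconclusive means maximum activity change from -70% to -50%; inactive means maximum activity change above -50%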;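 further: thallium influx rate constant from kinetic fluorescence after stimulation buffer; on the % scale 0 is the no-effect control and ±100 the full control effect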
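Thallium flux read-out: FluxOr dye with Red40 quencher in HBSS/HEPES, 45 min at RT. Rate constants from kinetic reads were normalized to positive and negative DMSO controls. Cells: U2OS virally expressing the 3.1 isoform.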
Rango-impB inh – qHTS Assay for Inhibitors of Rango (Ran-regulated importin-beta cargo) - Importin beta complex formation. Importin subunit beta-1 (Homo sapiens), Q14974. Rango CFP/YFP FRET sensor + importin beta, 45 min. Potency, µM (doses to about 92.2 µM), for the others: at the highest dose inhibition of complex formation. 340,000 tested, 0.031% active;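 further: potency means the concentration at half of the fitted maximal effect; 0% = DMSO wells and 100% = buffer wells lacking importin beta; nearly all actives have a fitted effect of over 15% in size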
Target sequence (Q14974 whole entry, looked up): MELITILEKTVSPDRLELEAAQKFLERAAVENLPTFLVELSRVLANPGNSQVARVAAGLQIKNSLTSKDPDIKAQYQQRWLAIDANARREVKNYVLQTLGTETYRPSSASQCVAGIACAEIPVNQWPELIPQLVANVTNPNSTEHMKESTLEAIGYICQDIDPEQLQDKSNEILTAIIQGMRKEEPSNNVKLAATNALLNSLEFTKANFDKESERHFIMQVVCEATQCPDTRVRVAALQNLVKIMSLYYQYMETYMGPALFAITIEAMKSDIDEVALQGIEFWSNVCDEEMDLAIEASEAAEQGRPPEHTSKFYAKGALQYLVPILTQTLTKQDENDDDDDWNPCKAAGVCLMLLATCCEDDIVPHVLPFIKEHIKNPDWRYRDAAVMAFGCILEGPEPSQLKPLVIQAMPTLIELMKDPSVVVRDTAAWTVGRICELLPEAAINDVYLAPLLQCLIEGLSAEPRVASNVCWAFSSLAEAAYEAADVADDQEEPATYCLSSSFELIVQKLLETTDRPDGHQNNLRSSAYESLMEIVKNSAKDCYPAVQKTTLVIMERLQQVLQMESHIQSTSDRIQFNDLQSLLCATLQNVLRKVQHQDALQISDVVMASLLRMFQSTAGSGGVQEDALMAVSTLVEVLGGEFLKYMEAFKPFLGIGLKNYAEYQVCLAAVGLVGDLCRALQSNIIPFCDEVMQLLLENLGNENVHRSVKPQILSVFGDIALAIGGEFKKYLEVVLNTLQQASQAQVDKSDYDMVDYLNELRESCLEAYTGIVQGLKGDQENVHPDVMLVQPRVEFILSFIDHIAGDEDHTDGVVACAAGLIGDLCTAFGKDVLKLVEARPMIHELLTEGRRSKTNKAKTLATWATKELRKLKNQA
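FRET biosensor Rango (snurportin 1 IBB between N-terminal EYFP and C-terminal Cerulean), 50 nM in PBS/1 mM DTT/0.02% Tween-20/0.1% BSA, preincubated 5 min RT with compound; 0.125 microM importin beta added, 45 min RT, CFP/YFP FRET ratio read.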
Rango release inh – qHTS Assay for Inhibitors of RanGTP induced Rango (Ran-regulated importin-beta cargo) - Importin beta complex dissociation | Biochemical FRET Rango-importin beta, RanGTP-induced dissociation | Potency, µM (doses to about 46.1 µM), for the others: at the highest dose activity change, negative = inhibition | 340,000 tested, 0.071% active | Snurportin-1 (Homo sapiens) + GTP-binding nuclear protein Ran (Homo sapiens) + Importin …; further: potency means the concentration at half of the fitted maximal effect; % of control where 0% means no effect; nearly all actives have a fitted effect of over 45% in size
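Rango FRET biosensor (snurportin-1 IBB flanked by N-terminal EYFP and C-terminal CFP10) at 0.1 uM, with 0.25 uM importin beta in PBS, 1mM DTT, 0.02% Tween-20, 0.1% BSA. 0.6 uM Ran, 2mM GTP and 0.2 uM RCC1 were then added for 45 min at room temperature. Inhibition read as loss of FRET rise.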
Numbers without * were called inactive; ? = inconclusive; / = no result shown. This is a sample that favours compounds with a hit; in the whole collection about 1.3% have one here. Unless noted, the call rests on the fitted dose curve.

SMILES	hERG WT inh	KCNH2 3.1 inh	Rango-impB inh	Rango release inh
COc1cc2c(cc1NC(=O)/C=C/c1cc(OC)c(OC)c(OC)c1)oc1ccccc12	-7	-87*	?	-1%
CCCCCCCn1c(=N)n(CC(O)c2ccco2)c2ccccc21 (centres undefined)	-38	-106*	?	-15%
Cc1ccc(N(C(=O)CCC(=O)Nc2cc(C)on2)C(C(=O)NC2CCCC2)c2cccs2)cc1 (centres undefined)	-3	-4	-4%	-7%
CCOC(=O)C1=CN(Cc2cccc(-c3ccc4c(c3)OCO4)c2)S(=O)(=O)N(C)C1C (centres undefined)	-2	-4	3%	-20%
CSc1nnnn1CCn1nnnc1SC	-243*	-9	-1%	-4%
Cc1ccc2sc(N3CCN(C(=O)c4ccc([N+](=O)[O-])o4)CC3)nc2c1C	-139*	-201*	2%	-5%
Cc1cccc(COCC(Cc2ccccc2)N2CCN(C(=O)c3ccc(C(F)(F)F)cc3)CCC2=O)c1 (centres undefined)	-2	4	3%	18%
CCCN1CCN(C(=O)Cn2cnc3ccc(S(=O)(=O)N4CCC(C)CC4)cc3c2=O)CC1	-2	-85*	1%	1%
O=C(Nc1ccc(CN2CCOCC2)cc1)c1ccc(-c2ccc(Cl)cc2Cl)o1	0	-87*	0%	9%
COCc1ccc(CN2CCC(C(=O)Nc3cccc(-c4cccc(Cl)c4)c3)CC2)o1	-82*	-81*	3%	0%
CCN1CCN(C(=O)Nc2cccc(C(F)(F)F)c2)CC1	5	-79*	3%	-8%
COc1cc2c(cc1OC)CN(C1CCCN(Cc3cc(Cl)ccc3O)C1)CC2 (centres undefined)	-8	-30	?	-16%
CCOc1ccc(S(=O)(=O)N2CCN(CCNS(=O)(=O)c3ccc(C)cc3)CC2)cc1	-2	28	-4%	-1%
CC(C)c1ccc(CNc2ccc(N3CCOCC3)cc2)cc1	-131*	-175*	4%	-5%
COc1ccc(Nc2c(-c3ccc(C)cc3)nc3cnccn23)cc1	-10	-86*	?	-18%
Cn1cc(CNCc2ccc(-n3cccn3)cc2)c(-c2ccccc2F)n1	13	-7	1%	2%
Cc1ccccc1NC1=NS(=O)(=O)c2ccccc21	-285*	1	-1%	0%
O=C(Nc1nnc(SCCC2OCCO2)s1)C1CC(=O)N(c2ccc(F)cc2)C1 (centres undefined)	0	-12	-2%	-16%
C[C@H](CO)N1C[C@H](C)[C@@H](CN(C)S(=O)(=O)c2ccc(F)cc2)Oc2ccc(NC(=O)CCN3CCOCC3)cc2C1=O	1	1	-1%	-4%
OCCC1CN(CC#Cc2ccccc2)CCN1C1CCCC1 (centres undefined)	12	8	4%	23%
O=C(CCNC(=O)C1CCN(S(=O)(=O)c2ccc(F)cc2)CC1)NCc1ccc(F)cc1	-3	-9	4%	-9%
O=C(O)CCC(=O)N1CCc2cc(S(=O)(=O)N3CCN(c4ccc(F)cc4)CC3)ccc21	-3	-101*	?	-20%
COc1cc2ccccc2ccc1=NO	-2	-12	?	-8%
Cc1ccccc1OCC(=O)Nc1ccc([N+](=O)[O-])cc1	-169*	-3	0%	12%
Cc1nc(SCC(=O)OCc2ccccc2)c(C#N)c(-c2ccccc2)c1C(=O)Nc1ccccc1	-2	-2	?	-25%
SMILES	hERG WT inh	KCNH2 3.1 inh	Rango-impB inh	Rango release inh
O=C(COC(=O)COc1ccc(Cl)cc1)NC1CCCCCC1	-13	11	-2%	0%
CNC(=O)NC(=O)C(C)OC(=O)c1cc2c(s1)CCCCC2 (centres undefined)	-5	-98*	-3%	-8%
CCCc1cc(=O)oc2cc(OCc3cc(OC)c(OC)c(OC)c3)c(Cl)cc12	-2	13	0%	-17%
Cc1ccccc1C(=O)Nc1ccnn1C1CCN(CCCc2ccccc2)CC1	-139*	-106*	0%	2%
COC(=O)C1=NN(c2cccc3ccccc23)C2C(=O)N(c3ccccc3OC)C(=O)C12 (centres undefined)	0	1	?	12µM*
CC1(C)Cc2c(sc(NC(=O)C(=O)NCC3CCCO3)c2C(N)=O)CO1 (centres undefined)	-95*	3	3%	4%
O=C(O)c1[nH]c2ccc([N+](=O)[O-])cc2c1-c1ccccc1	0	-194*	-2%	-7%
O=C(CN1CCN(Cc2ccc3c(c2)OCO3)CC1)Nc1ccc(F)cc1	-15	-84*	0%	1%
CN1CCN(C(=O)/C(=C/c2ccc(F)cc2)NC(=O)c2ccccc2)CC1	-23	-91*	-2%	20%
COc1ccc(NC(=O)c2sc3cc(C(F)(F)F)cnc3c2-c2cccs2)cc1	9	-92*	0%	-9%
CCc1cccc(CC)c1NC(=O)/C(C#N)=C/c1ccccc1C(F)(F)F	-7	1	2%	5%
O=C(Nc1ccccc1N1CCCCC1)c1ccc([N+](=O)[O-])o1	-3	-5	-1%	-9%
Cc1ccc(-n2c(-c3c(-c4ccccc4)noc3C)n[nH]c2=S)cc1	-25	-188*	-2%	1%
CCOC(=O)C1(CCOc2ccccc2)CCN(Cc2ccc(-n3cccn3)cc2)CC1	-130*	-108*	4%	4%
O=C(Nc1cc(Cl)ccc1-n1cncn1)c1cccc(S(=O)(=O)N2CCOCC2)c1	-10	-13	0%	8%
Clc1cccc(CN2CCSCC2)c1Cl	5	-3	-1%	18%
Cc1cccc(C(=O)OCC(=O)N2CCCC2=O)c1O	2	19	4%	-11%
Nc1ccccc1-c1nnc2n1CCCCC2	-86*	13	-2%	9%
O=C1N=C(N2C=CC(=C3C=CNC=C3)C=C2)/C(=C/N=NC(=O)c2ccccc2O)S1	20	-8	?	-17%
COc1ccc(C2N(C(C)=O)CCN2S(=O)(=O)c2ccc(C)cc2)cc1 (centres undefined)	1	5	0%	3%
Cc1cccc(-n2c(N)c(-c3nc4ccccc4n3C)c3nc4ccccc4nc32)c1	-134*	-96*	?	?
CCN1CCN(c2nc3c(c(=O)[nH]c(=O)n3C)n2Cc2ccccc2)CC1	10	4	0%	-8%
S=C(NCCCN1CCOCC1)N1CCN(c2nc(-c3ccccc3)cs2)CC1	16	-5	0%	44%
Cc1cc(C)c2nc(C)cc(N/N=C/c3ccc(O)cc3)c2c1	16	-12	?	15µM*
CCN(CC)c1ccc(NC(=O)CN2CCN(CC(=O)Nc3ccc(F)cc3)CC2)cc1	-75*	-101*	0%	-5%
